From PubChem BioAssay
This is a sample that favours compounds with a hit; in the whole collection about 6.5% have one here.
TGFb inhibitor: qHTS for Inhibitors of TGF-b; 410,000 compounds, 1.2% hits; HepG2 CAGA-GFP TGF-b/SMAD3 reporter, GFP fluorescence, 18 h; TGF-beta stimulated, 500 pg/mL final; Potency, µM (titrated, usually from 46.1 µM), for inactives: at the top dose activity, negative = inhibition, usual class: inhibitors; further: potency means the concentration at half of the fitted maximal effect; on the % scale 0 is the no-effect control and ±100 the full control effect; nearly all actives have a fitted effect of over 65% in size
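Cell-based qHTS in HEPG2 carrying a CAGA-GFP Smad reporter; compounds added before 500 pg/mL final TGF-beta, 18 h incubation at 37 degrees C, GFP fluorescence quantified per cell by imaging cytometry.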
HT1080-NT tox: qHTS for induction of synthetic lethality in tumor cells producing 2HG: qHTS for the HT-1080-NT fibrosarcoma cell line; HT-1080-NT fibrosarcoma viability, CellTiter-Glo ATP luminescence, 48 h; Potency, µM (titrated, usually from 46.1 µM), for the others: top-dose activity, negative = less viability, actives largely listed as cytotoxic; 360,000 compounds, 1.6% hits; AID 686970, 2013;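 further: NT is the 2HG producing partner of a matched IDH1 knockdown line; potency means the concentration at half of the fitted maximal effect; 0% = DMSO-treated cells and -100% = media-only wells without cells; nearly all actives have a fitted effect of over 55% in size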
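Compounds were tested in concentration-response format on HT-1080-NT cells for 48 hours at 37 degrees C. Cell viability came from CellTiter-Glo luminescence; curves were classified by r2, response magnitude and activity.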
HT1080 IDH1KD tx: qHTS for induction of synthetic lethality in tumor cells producing 2HG: qHTS for the HT-1080-IDH1KD cell line. HT-1080 IDH1 knockdown viability, ATP luminescence, 48 h. Potency, µM (top dose mostly 46.1 µM), inactives show top-dose activity, negative = toxicity, usual class: cytotoxic. 360,000 compounds, 2% hits;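 further: potency means the concentration at half of the fitted maximal effect; 0% = DMSO wells and -100% = cell-free medium wells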
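Assay cells: HT-1080 with IDH1 knockdown, 750 per well, RPMI/5% FBS. Exposure: 48 h at 37 °C following 2 h pre-incubation. Read: CellTiter-Glo luminescence; fitted concentration-response, curve class assigned.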
Giardia kill: Small Molecules that selectively kill Giardia lamblia: qHTS; 340,000 compounds, 0.15% hits; activity change, % at 7.66 µM, hits read low; AID 540267, 2011; Giardia lamblia trophozoite viability; in the data active means activity change below about -80%; inconclusive means between about -30% and that limit;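 further: parasites exposed to compound for two days anaerobically before the ATP read; on the % scale 0 is the no-effect control and ±100 the full control effect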
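Luminescence from cellular ATP indicates surviving trophozoites (100 cells/well) following 48 hrs anaerobic compound treatment at 37 deg C; signal develops 15-30 min at room temperature.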
HepG2 viability: qHTS for Inhibitors of TGF-b: Cytotox Counterscreen; HepG2 CAGA-GFP viability, ATP luminescence, 18 h; Potency, µM (titrated, usually from 46.1 µM), without a hit: at the top dose activity change, negative = cytotoxicity, most hits filed as cytotoxic; 410,000 compounds, 0.76% hits; further: potency means the concentration at half of the fitted maximal effect
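HepG2 CAGA-GFP cells (1000/well, DMEM with 1% FBS) received compound, then TGF-beta at 500 pg/mL final, and were incubated 18 hours at 37 degrees C. Viability was read by CellTiter-Glo luminescence. Media-only wells were set as complete cell-killing and DMSO as no toxicity.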
IL-1B inflam inh: qHTS for Inhibitors of Inflammasome Signaling: IL-1-beta AlphaLISA Primary Screen; AID 743279, 2014; activity change, % at 57.5 µM; THP-1 LPS/ATP IL-1B secretion, AlphaLISA, 16 h; active compounds read low; 360,000 compounds, 4.7% hits; in the data active means activity change below about -50%; inconclusive means mostly about -30% to -49%; further: on the % scale 0 is the no-effect control and ±100 the full control effect
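THP-1 cells pretreated 1 hr with compounds (up to 57.5 uM final), then stimulated with LPS (250 ng/mL final) plus ATP (1.25 mM final); secreted IL-1B measured by AlphaLISA after 16 hr, decreased signal indicating inhibition.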
Starred values were filed as active, the others as inactive; ? = inconclusive; · = no result given; [ ] = dose if it differs, or a comment. Unless noted, the call rests on the fitted dose curve; in most records, active means well fitted curve in the direction sought with a large enough effect; inconclusive means small, poorly fitted or top-dose-only effect, or another doubt; inactive means no such curve, though single readings can be large; an effect the other way counts as inactive or inconclusive.

SMILES | TGFb inhibitor | HT1080-NT tox | HT1080 IDH1KD tx | Giardia kill | HepG2 viability | IL-1B inflam inh
Cc1ccc(NC(=O)Nc2cccc([N+](=O)[O-])c2)cc1F | ? | 14.6µM* | 11.6µM* | 15.3 | -32.3% | -94.7*
OC[C@H]1O[C@H](c2nc(-c3nc(-c4cccs4)no3)cs2)C[C@@H]1O | 12.4% | 4.6% | 0.0% | · | -9.3% | -79.6*
CC(=O)Nc1cc[n+](CC(=O)c2cccc([N+](=O)[O-])c2)cc1 | -0.6% | -13.5% | -1.2% | 31.9 | -22.9% | 7.4
CC(=O)Nc1nc(-c2ccccc2)c(-c2ccccc2)o1 | -1.4% | -7.7% | -11.3% | 3.5 | 1.9% | -66.3*
Cc1ccc(N(C)S(=O)(=O)c2ccc(-c3cnc(C4CC4)o3)cc2)cc1 | 6.31µM* | ? | ? | 13.6 | -5.0% | 56.3
COCCN(C(=O)CSc1nc2ccccc2c(=O)n1C(C)COC)c1c(N)n(Cc2ccccc2)c(=O)[nH]c1=O (stereo not drawn) | -19.7% | 5.0% | -1.4% | 21.9 | 2.2% | -0.7
Cc1[nH][nH]c(=O)c1N=Nc1ccc(Br)c(Cl)c1 | 2.9% | 10.6% | 6.5% | -3.3 | -33.1% | 34.5
CN(C(=O)C=Cc1ccccc1)c1ccccc1 | -3.5% | 4.2% | 8.8% | 4.2 | -9.0% | -8.7
Cc1nc2c(OCc3ccc(OC(F)F)cc3)cccn2c1N(C)C(=O)CCC1CCCC1 | ? | ? | ? | · | -56.9% | -57.7*
c1ccc(COc2ccc(OCCCNC3CCCC3)cc2)cc1 | ? | 23.1µM* | ? | -1.3 | -67.9% | -95.8*
O=C(Cn1ncc(Cl)c(Cl)c1=O)c1ccc2c(c1)OCCO2 | -18.8% | ? | ? | -8.5 | -81.9% | -99.3*
O=c1[nH]c(C2CCN(S(=O)(=O)c3ccc(C(F)(F)F)cc3)CC2)nc2c1nnn2Cc1cccc(F)c1 | ? | ? | ? | -13.2 | -4.7% | ?
C=C[C@]1(C)C=C2CC[C@H]3[C@@](C)(CCC[C@@]3(C)C(=O)O)[C@@H]2CC1 | ? | -7.4% | -8.0% | 12.3 | -70.0% | 28.7
CC(=O)Nc1ccccc1N(CC(O)Cn1c2ccccc2c2ccccc21)S(=O)(=O)c1ccc(C)cc1 (stereo not drawn) | ? | ? | 14.6µM* | 10.6 | -20.5% | ?
COc1ccccc1CNC(=O)COc1cc2c(c3oc(=O)cc(C)c13)CCC(C)(C)O2 | -16.6% | -1.0% | -14.4% | 0.5 | -13.9% | -60.8*
Cc1ccccc1N=Cc1cccc(O)c1O | 15.8µM* | -12.5% | 14.6µM* | 12.1 | -56.1% | 63.9
COCCCNCCCCOc1ccccc1-c1ccccc1 | 0.7% | -13.1% | -23.9% | 8.7 | -12.9% | 0.0
COc1ccc(-c2n[nH]c(C)c2-c2ccc(Cl)cc2)c(O)c1 | ? | 20.6µM* | 20.6µM* | 5.2 | -83.3% | -18.4
O=C(c1ccccc1F)n1c2c(c3ccccc31)CCCC2 | -23.8% | ? | 14.6µM* | 24.8 | -13.7% | 13.4
O=C(CN1CCOCC1)NN=Cc1ccc([N+](=O)[O-])o1 | ? | -20.6% | ? | · | -45.9% | 45.5
CCc1c(C)sc2nc3c(C(=O)N4CCOCC4)cc(C(=O)c4cc(F)ccc4O)cn3c(=O)c12 | ? | -21.5% | ? | 17.4 | -9.8% | -75.8*
Cc1cc(NC(=O)CSc2nccn2-c2ccc(F)cc2)no1 | 8.8% | 10.3% | 7.1%[9.24 µM] | 9.8 | 28.7% | -11.8
CCSc1sccc1C1C(C#N)=C(N)N(c2cccnc2)C2=C1C(=O)CCC2 (stereo not drawn) | -0.1% | -2.7% | 7.3% | 0.2 | -19.7% | 0.0
Cc1[nH]n(-c2ccccc2)c(=O)c1/C=N/NC(=O)c1ccc(O)cc1O | -3.0% | ? | 23.1µM* | 19.5 | -18.6% | 61.0
COc1cccc(C(=O)Nc2nc(-c3nnn(-c4ccccc4C(F)(F)F)c3C)ns2)c1 | 12.6µM* | · | · | · | -54.1% | ·
CC(C)=CCc1c(O)cc2oc3c(CC=C(C)C)c(O)c(O)c(CC=C(C)C)c3c(=O)c2c1O | 6.31µM* | ? | ? | 1.8 | 8.91µM* | 2.4
COc1ccccc1-c1ccc2c(c1)C(C)(Cc1ccc(Cl)cc1)C(=O)N2 (stereo not drawn) | 5.6% | 13.5% | 10.4% | · | 0.4% | 7.1
